The source of these data is PubChem BioAssay (Tox21).

Experiment [1] in a line: qHTS assay to identify small molecule antagonists of the estrogen related receptor (ERR) signaling pathway from Tox21 library - cell viability counter screen (AID 1224834). Further: nearly all actives have a fitted effect of over 30% in size. Further: potency means the concentration at half of the fitted maximal effect. The method in brief: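 Cytotoxicity of test substances is gauged in the same ERR cells used for the antagonist screen, after 17.5 h of compound treatment at 37 C, by CellTiter-Fluor fluorescence measured after 30 min.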
In general terms: In qHTS, concentration-response curves come from the screen itself.

In experiment [2] the target is Luciferin 4-monooxygenase (Photinus pyralis) (UniProt P08659). Kind of experiment: qHTS assay to identify small molecule inhibitors of firefly luciferase (AID 1224835). Further: nearly all actives have a fitted effect of over 25% in size. Further: potency means the concentration at half of the fitted maximal effect. The method in brief: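 Biochemical qHTS: compounds run as interplate titrations against purified firefly enzyme, with D-luciferin and ATP each at its KM concentration. Light output recorded by CCD imaging.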
Sequence of Luciferin 4-monooxygenase (Photinus pyralis) (P08659 whole entry, looked up): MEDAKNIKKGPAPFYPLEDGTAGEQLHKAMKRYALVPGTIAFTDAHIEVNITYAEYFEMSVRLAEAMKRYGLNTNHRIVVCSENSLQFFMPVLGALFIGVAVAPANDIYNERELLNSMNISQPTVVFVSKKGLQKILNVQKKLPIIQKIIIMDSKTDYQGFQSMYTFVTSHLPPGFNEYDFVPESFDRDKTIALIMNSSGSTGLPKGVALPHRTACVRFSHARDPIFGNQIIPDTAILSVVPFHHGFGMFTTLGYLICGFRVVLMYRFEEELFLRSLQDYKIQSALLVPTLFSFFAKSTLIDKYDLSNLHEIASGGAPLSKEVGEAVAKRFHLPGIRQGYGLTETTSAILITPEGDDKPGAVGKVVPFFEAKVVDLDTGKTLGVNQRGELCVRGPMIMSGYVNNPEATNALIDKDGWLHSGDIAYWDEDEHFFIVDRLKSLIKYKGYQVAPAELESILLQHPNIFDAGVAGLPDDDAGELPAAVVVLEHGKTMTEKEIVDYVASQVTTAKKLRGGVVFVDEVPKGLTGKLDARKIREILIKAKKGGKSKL

Experiment [3] can be described thus: qHTS assay to identify small molecule antagonists of the constitutive androstane receptor (CAR) signaling pathway - cell viability counter screen (AID 1224837). Further: nearly all actives have a fitted effect of over 45% in size. The method in brief: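 Multiplexed cytotoxicity read-out for the CAR antagonist screen: double-stable HepG2-CYP2B6-hCAR cells co-treated with 50 nM CITCO (final) and compound over 15 concentrations, incubated 23 hr, then assessed by CellTiter-Fluor fluorescence.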

Experiment [4] can be described thus: qHTS assay to identify small molecule antagonists of the estrogen related receptor signaling pathway with the pleiotropic PPARgamma coactivator (PGC) from Tox21 10K library (AID 1224841; call rule not given here; further: actives are mostly falling curves and most rising ones were filed inactive; nearly all actives have a fitted effect of over 50% in size; further: potency means the concentration at half of the fitted maximal effect). An outline of the steps: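 Antagonism in this quantitative HTS is taken from loss of luciferase signal in PGC/ERR cells. Cells (2,000/well) are treated with compounds in DMSO after a 6 h settling period and read by One-Glo luminescence after 18 h.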

The target of experiment [5] is Thyrotropin receptor (Homo sapiens) (UniProt P16473). Kind of experiment: qHTS assay to identify small molecule agonists of the thyroid stimulating hormone receptor (TSHR) signaling pathway (AID 1224843; calls by dose curve; further: nearly all actives have a fitted effect of over 45% in size). An outline of the steps: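 Steps: seed 800 TSHR-HEK293 cells per well; add test compound and hold 30 min at ambient temperature; dispense cAMP-d2 then anti-cAMP cryptate; incubate 1 h at ambient; measure fluorescence intensity.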
Sequence of Thyrotropin receptor (Homo sapiens) (P16473 whole entry, looked up): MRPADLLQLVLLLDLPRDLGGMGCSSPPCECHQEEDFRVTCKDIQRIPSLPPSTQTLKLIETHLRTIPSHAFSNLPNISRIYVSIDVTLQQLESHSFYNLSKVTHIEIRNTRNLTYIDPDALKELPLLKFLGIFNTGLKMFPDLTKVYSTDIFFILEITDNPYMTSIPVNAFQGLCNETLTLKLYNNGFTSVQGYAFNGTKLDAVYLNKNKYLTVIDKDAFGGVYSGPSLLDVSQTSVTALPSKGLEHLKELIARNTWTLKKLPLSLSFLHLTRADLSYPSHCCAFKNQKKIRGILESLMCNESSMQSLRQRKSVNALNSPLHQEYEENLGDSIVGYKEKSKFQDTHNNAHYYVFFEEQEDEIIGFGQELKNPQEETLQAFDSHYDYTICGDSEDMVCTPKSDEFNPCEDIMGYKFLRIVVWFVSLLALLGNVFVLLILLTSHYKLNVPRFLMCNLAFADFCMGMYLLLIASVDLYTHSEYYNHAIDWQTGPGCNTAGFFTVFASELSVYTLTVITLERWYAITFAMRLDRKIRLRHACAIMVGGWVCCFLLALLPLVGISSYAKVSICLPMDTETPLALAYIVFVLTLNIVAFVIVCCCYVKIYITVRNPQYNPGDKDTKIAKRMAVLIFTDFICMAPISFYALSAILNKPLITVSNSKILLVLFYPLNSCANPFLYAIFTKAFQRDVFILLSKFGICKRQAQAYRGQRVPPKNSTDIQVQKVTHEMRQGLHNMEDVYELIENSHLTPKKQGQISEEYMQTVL

The nature of experiment [6]: qHTS assay to identify small molecule agonists of the hypoxia (HIF-1) signaling pathway - cell viability counter screen (AID 1224844; calls by dose curve; further: nearly all actives have a fitted effect of over 50% in size). The method in brief:
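Tox21 10K compounds were added to HRE-bla ME-180 cells (0.5% dialyzed FBS) and incubated 17 hrs at 37C; ATP-based CellTiter-Glo luminescence then reported cell viability in the same wells.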

The nature of experiment [7]: qHTS assay to identify small molecule agonists of H2AX (AID 1224845; active means well fitted activation curve with a large enough effect in the signal ratio in the repeat runs, not every such curve was filed as active; the % refers to the signal ratio). The method in brief: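 Wild-type CHO-K1 cells, plated overnight, exposed 3hr at 37C to 15 concentrations (0.76% DMSO final). Lysed, then HTRF anti-pH2AX (S139) cryptate and anti-H2AX-d2 antibodies, 24 hr room temperature; 665/620 nm emission read.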
Experiment [8] in a line: qHTS assay to identify small molecule agonists of the hypoxia (HIF-1) signaling pathway (AID 1224846; active means well fitted activation curve with a large enough effect in the signal ratio in the repeat runs, not every such curve was filed as active; the % refers to the signal ratio). An outline of the steps:
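Steps: seed ME-180 HRE-bla cells (2,000/well, 0.5% dialyzed FBS); incubate 5 hrs at 37C; pin-transfer compounds or DMSO; incubate 17 hrs; add LiveBLAzer B/G substrate CCF4-AM; measure reporter activation by FRET.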

Experiment [9] in a line: qHTS assay to identify small molecule agonists of H2AX - cell viability counter screen (AID 1224847; calls by dose curve; further: nearly all actives have a fitted effect of over 30% in size; further: potency means the concentration at half of the fitted maximal effect; on activity change, negative = cytotoxicity: top concentration of the series differs between compounds). The method in brief: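 Viability of CHO-K1 (wild type) cells after 3 hr compound exposure was measured by CellTiter-Glo luminescence.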
Experiment [10] is described as follows: qHTS assay to identify small molecule antagonists of the estrogen related receptor (ERR) signaling pathway from Tox21 library (AID 1224848). Further: nearly all actives have a fitted effect of over 50% in size. The method in brief:
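Luminescent reporter read-out (ONE-Glo) from NTP's ERR cell line after 18 h treatment at 37 C with DMSO-dissolved Tox21 compounds; cells pre-plated 6 h beforehand at 2,000 per well.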

Experiment [11] in a line: qHTS assay to identify small molecule agonists of the estrogen related receptor (ERR) signaling pathway from Tox21 library (AID 1224849; calls by dose curve; further: nearly all actives have a fitted effect of over 15% in size). The following applies: ERR reporter cell line, ONE-Glo luciferase, 18 h; at 92.4 µM (top of the series) unless noted. The method in brief:
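Agonist signal is luciferase luminescence from an ERR reporter cell line treated 18 h at 37 C with DMSO-dissolved compounds, read 30 min after ONE-Glo addition at room temperature.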

Experiment [12] in a line: qHTS RealTime-Glo MT Cell Viability Assay in HepG2 cells - 24 hour (AID 1224867). Further: nearly all actives have a fitted effect of over 50% in size. The method in brief: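 HepG2 cells were seeded at 600 cells/well together with NanoLuc luciferase and a cell-permeant prosubstrate, preincubated 5 h at 37 C/5% CO2, then pin-dosed with compounds in DMSO. Nonlytic luminescence from viable cells was read at each time point.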
Experiment [13] can be described thus: qHTS RealTime-Glo MT Cell Viability Assay in HEK293 cells - 32 hour (AID 1224868). Further: nearly all actives have a fitted effect of over 50% in size. Further: potency means the concentration at half of the fitted maximal effect. On activity change, negative = cytotoxic: top concentration of the series differs between compounds. An outline of the steps:
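HEK293 cells were seeded at 600 cells/well together with NanoLuc luciferase and cell-permeant prosubstrate, preincubated 5 h at 37 C/5% CO2, then given compound in DMSO by pintool. Luminescence from viable-cell prosubstrate reduction was read repeatedly over 40 h.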

The nature of experiment [14]: A CellTox Green Cytotoxicity Assay to monitor cytotoxicity in HEK293 cells - 0 hour (AID 1224869). Further: nearly all actives have a fitted effect of over 50% in size. An outline of the steps:
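Cytotoxicity was tracked continuously in HEK293 cells by a DNA-binding dye excluded from viable cells. Compounds were transferred in DMSO 5 h after seeding; fluorescence was recorded at intervals up to 40 h.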

Experiment [15] is described as follows: qHTS assay to identify small molecule agonists of the constitutive androstane receptor (CAR) signaling pathway - cell viability counter screen (AID 1224836). Further: nearly all actives have a fitted effect of over 45% in size. The method in brief:
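Fluorescence from CellTiter-Fluor indicates live cells after 23 h exposure. The human hepatoma line expresses hCAR and a CYP2B6-2.2kb reporter. Incubation medium contains 0.75 uM PK11195 (final).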

Experiment [16] in a line: qHTS assay to identify small molecule antagonists of the estrogen related receptor signaling pathway with the pleiotropic PPARgamma coactivator (PGC) from Tox21 10K library - cell viability counter screen (AID 1224840; active means well fitted cell-killing curve with a large enough effect in the repeat runs, not every such curve was filed as active; further: nearly all actives have a fitted effect of over 40% in size). An outline of the steps:
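Step one, plate 2,000 PGC/ERR cells per well; step two, incubate 6 h at 37 C/5% CO2; step three, pin-transfer compounds; step four, incubate 17.5 h; step five, add CellTiter-Fluor and read fluorescence after 30 min.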

Experiment [17] concerns the target Nuclear receptor subfamily 1 group I member 3 (Homo sapiens) (UniProt Q14994). Kind of experiment: qHTS assay to identify small molecule antagonists of the constitutive androstane receptor (CAR) signaling pathway (AID 1224838). Further: nearly all actives have a fitted effect of over 40% in size. Further: potency means the concentration at half of the fitted maximal effect. The method in brief: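 Compounds were titrated across 15 concentrations onto HepG2 cells double-stably expressing hCAR and a CYP2B6-2.2kb reporter, together with 50 nM CITCO (final). After 24 h at 37 C, luciferase activity was measured by luminescence.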

Experiment [18] has the same target. Nature of the experiment: qHTS assay to identify small molecule agonists of the constitutive androstane receptor (CAR) signaling pathway (AID 1224839). Further: nearly all actives have a fitted effect of over 15% in size. An outline of the steps:
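Stable hCAR/CYP2B6-2.2kb HepG2 line in DMEM with 10% FBS; compounds (15 concentrations) and 0.75 uM PK11195 final, 24 h at 37 C/5% CO2, then ONE-Glo luminescence after 30 min.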

The structures appear in SMILES notation. A number with no mark means an inactive call. Inconclusive results are not listed. Activity calls are given as the source filed them. Unless noted, the call rests on the fitted dose curve; in most records, active means well fitted curve in the direction sought with a large enough effect in the repeat runs; inconclusive means weak or mixed curves; inactive means no such curve, though single readings can be large; an effect the other way counts as inactive or inconclusive.
On the % scale 0 is the no-effect control and ±100 the full control effect.

Sequence of Nuclear receptor subfamily 1 group I member 3 (Homo sapiens) (Q14994 whole entry, looked up): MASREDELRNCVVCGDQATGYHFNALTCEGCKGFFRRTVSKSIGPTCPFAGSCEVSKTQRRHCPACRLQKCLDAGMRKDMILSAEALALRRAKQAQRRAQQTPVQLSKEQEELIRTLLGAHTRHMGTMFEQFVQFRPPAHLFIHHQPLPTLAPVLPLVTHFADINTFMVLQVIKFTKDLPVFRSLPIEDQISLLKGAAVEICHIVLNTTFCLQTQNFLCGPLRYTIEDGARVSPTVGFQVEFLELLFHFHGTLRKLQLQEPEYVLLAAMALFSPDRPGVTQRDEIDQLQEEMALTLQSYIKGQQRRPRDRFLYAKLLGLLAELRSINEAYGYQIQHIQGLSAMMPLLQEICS

On to `NC(=O)N(O)[C@@H]1C=C[C@H](Oc2cccc(Oc3ccc(F)cc3)c2)C1`, for which the Potency entry in [1], in experiment [3], in experiment [4], in experiment [5], in experiment [6] and in [7] was “inactive” in each case. Further, the Potency result in experiment [9], in experiment [10], in experiment [12] and in experiment [14] was “inactive” in each case. In addition, the Potency in [2] is 31.7 µM (active); in experiment [13] it was 17.4 µM (active). Further, the result in experiment [8] was inactive. Further, in experiment [11], the activity change, positive = activation is -15%.
For `CO[Si](C)(OC)OC`, the Potency result in [1], in experiment [2], in experiment [15], in experiment [3], in experiment [16] and in [5] was “inactive” throughout. Further, the Potency result in experiment [6], in experiment [7], in experiment [9], in experiment [12], in [13] and in experiment [14] was “inactive” throughout. In addition, the outcome in [8] was inactive.
`O=C(Nc1ccc([N+](=O)[O-])cc1)Nc1ccc([N+](=O)[O-])cc1`: the Potency result in [1], in experiment [2], in [15], in [3], in [16] and in experiment [5] was “inactive” each time. For the same molecule, the Potency result in [7] and in experiment [14] was “inactive” each time. For the same molecule, the outcome in experiment [8] was inactive. Besides, the Potency in experiment [13] is 7.56 µM (active).
For `CC[C@@H]([C@H](C)O)n1ncn(-c2ccc(N3CCN(c4ccc(OC[C@@H]5CO[C@@](Cn6cncn6)(c6ccc(F)cc6F)C5)cc4)CC3)cc2)c1=O`, the figures for the Potency in experiment [1], in [9] and in experiment [13] were 9.44 µM (active), 19.6 µM (active) and 3.01 µM (active), respectively. Besides, the Potency entry in [2], in experiment [17], in experiment [18], in experiment [7] and in experiment [14] was “inactive” each time. The result in experiment [8] was inactive.
`C/C=C(\C)C(=O)OCCC(C)CCC=C(C)C` (configuration not stated): the Potency result in experiment [1], in experiment [2], in experiment [15], in [3], in experiment [16] and in [6] was “inactive” throughout. For the same molecule, the Potency entry in experiment [7], in [12], in [13] and in experiment [14] was “inactive” in each case.
`[O]=[Bi]`: the values for the viability change, negative = cytotoxic in [1], in experiment [15] and in experiment [16] were 0.391% [at 8.39 µM], 0.628% [at 8.39 µM] and -7.88% [at 8.39 µM], respectively. The activity change, negative = inhibition in [2] was 1.77% [at 10.5 µM]. In addition, the figures for the activity change, negative = cytotoxicity in experiment [3], in experiment [6] and in experiment [12] were -5.97% [at 8.39 µM], 28.4% [at 6.97 µM] and 3.35% [at 6.97 µM], respectively. Also, the Potency in experiment [4] is 2.11 µM (active). Also, the activation (H2AX phosphorylation) in experiment [7] was -0.036% [at 14 µM]. For the same molecule, in experiment [8], the activation was 0% [at 7.01 µM]. Besides, in experiment [10], the activity, negative = inhibition was -9.31% [at 8.39 µM]. For the same molecule, in experiment [11], the activity change, positive = activation is -10.5% [at 8.39 µM]. Further, in [13], the activity change, negative = cytotoxic was 4.51% [at 6.97 µM]. Further, the cytotoxicity in experiment [14] is -1.07% [at 6.97 µM].
With `O=C(O)c1snc(Cl)c1Cl`, the Potency entry in experiment [1], in experiment [15], in experiment [3], in [17], in [18] and in experiment [16] was “inactive” throughout. The Potency entry in experiment [5], in experiment [6], in experiment [7], in [9], in experiment [12] and in experiment [13] was “inactive” throughout. In addition, the Potency entry in [14] was “inactive”. Besides, the call in [8] was inactive.
`O=C(CCCN1CCN(c2ccc(F)cc2)CC1)NC1c2ccccc2CSc2ccccc21` (configuration not stated): the Potency entry in experiment [1], in [2], in experiment [18], in [16], in experiment [5] and in experiment [6] was “inactive” in each case. The Potency entry in [7] and in [14] was “inactive” throughout. Moreover, the Potency is 29.8 µM (active) in experiment [17] and 19 µM (active) in [13]. The molecule was classed as inactive in [8].
For `Cc1ccccc1N1C(=O)c2cc(S(N)(=O)=O)c(Cl)cc2NC1C` (configuration not stated), the Potency entry in experiment [1], in [2], in experiment [15], in experiment [3], in experiment [16] and in experiment [5] was “inactive” throughout. The Potency entry in [6], in experiment [7], in experiment [9], in [12], in [13] and in experiment [14] was “inactive” each time.
